Assay results published in PubChem BioAssay AID1159580 (chemical genetic matrix, 2015).
Out of some 5,500 compounds screened, about 2,000 (36%) were called active. Inconclusive results (about 18%) are left out. Cut-off read from the data, not from the text of the source: active = normalized growth mostly below about 0.91 (no sharp cut-off); inconclusive = no clear call, values can overlap the other calls; inactive = mostly above about 0.92. This is one part of the list.

Assay: chemical genetic growth profiling, strain panel (AID 1159580);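 note: tested at 20 µM; growth read once vehicle control cultures reached saturation at 30 °C; 1 = growth at the plate median or of vehicle wells; lower values mean less growth of the strain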
Conditions: growth OD

Measured: normalized growth

CC(=O)Oc1cccc2c1C(=O)c1c(OC(C)=O)cc(C(=O)O)cc1C2=O
inactive: S. cerevisiae deletion strains, locus YJR075W, strain HOC1, active compounds read low 0.994 | S. cerevisiae deletion strains, locus YKL009W, strain mrt4, active compounds read low 0.986 | S. cerevisiae deletion strains, locus YKL068W, active compounds read low 0.993 | S. cerevisiae deletion strains, locus YKL085W, strain MDH1 (second series), active compounds read low 1 | S. cerevisiae deletion strains, locus YKL085W, strain MDH1, active compounds read low 1 | S. cerevisiae deletion strains, locus YKL190W, strain CNB1, active compounds read low 0.986 | S. cerevisiae deletion strains, locus YKR091W, strain srl3, active compounds read low 0.944 | S. cerevisiae deletion strains, locus YLL041C, strain sdh2, active compounds read low 0.954 | S. cerevisiae deletion strains, locus YLR039C, strain RIC1, active compounds read low 1.02 | S. cerevisiae deletion strains, locus YLR058C, strain SHM2, active compounds read low 1 | S. cerevisiae deletion strains, locus YLR113W, strain HOG1, active compounds read low 1 | S. cerevisiae deletion strains, locus YLR262C, strain YPT6 (second series), active compounds read low 0.891 | S. cerevisiae deletion strains, locus YLR262C, strain YPT6, active compounds read low 1.05 | S. cerevisiae deletion strains, locus YLR320W, strain mms22, active compounds read low 0.908 | S. cerevisiae deletion strains, locus YLR330W, strain CHS5, active compounds read low 1.01 | S. cerevisiae deletion strains, locus YLR342W, strain FKS1 (second series), active compounds read low 1.05 | S. cerevisiae deletion strains, locus YLR357W, strain rsc2, active compounds read low 0.859 | S. cerevisiae deletion strains, locus YLR370C, strain arc18, active compounds read low 0.917 | S. cerevisiae deletion strains, locus YLR384C, strain iki3, active compounds read low 0.954 | S. cerevisiae deletion strains, locus YML016C, strain PPZ1, active compounds read low 1.01 | S. cerevisiae deletion strains, locus YML120C, strain ndi1, active compounds read low 0.943 | S. cerevisiae deletion strains, locus YMR125W, strain sto1, active compounds read low 0.94 | S. cerevisiae deletion strains, locus YMR129W, active compounds read low 0.947 | S. cerevisiae deletion strains, locus YMR205C, strain PFK2, active compounds read low 0.948 | S. cerevisiae deletion strains, locus YMR231W, strain pep5, active compounds read low 0.942 | S. cerevisiae deletion strains, locus YMR263W, strain SAP30, active compounds read low 1 | S. cerevisiae deletion strains, locus YMR307W, strain GAS1, active compounds read low 1.18 | S. cerevisiae deletion strains, locus YNL067W, strain RPL9B, active compounds read low 1.01 | S. cerevisiae deletion strains, locus YNL128W, strain TEP1, active compounds read low 0.993 | S. cerevisiae deletion strains, locus YNL153C, strain GIM3, active compounds read low 1.01 | S. cerevisiae deletion strains, locus YNL183C, strain NPR1, active compounds read low 0.896 | S. cerevisiae deletion strains, locus YNL209W, strain ssb2, active compounds read low 0.93 | S. cerevisiae deletion strains, locus YNL233W, strain BNI4, active compounds read low 1.02 | S. cerevisiae deletion strains, locus YNL248C, strain rpa49, active compounds read low 0.948 | S. cerevisiae deletion strains, locus YNL250W, strain rad50, active compounds read low 0.992 | S. cerevisiae deletion strains, locus YNL271C, strain bni1, active compounds read low 0.997 | S. cerevisiae deletion strains, locus YNL298W, strain CLA4, active compounds read low 0.995 | S. cerevisiae deletion strains, locus YNL322C, strain KRE1, active compounds read low 1 | S. cerevisiae deletion strains, locus YNR049C, strain mso1, active compounds read low 0.956 | S. cerevisiae deletion strains, locus YOL006C, strain TOP1, active compounds read low 1.02 | S. cerevisiae deletion strains, locus YOR001W, strain rrp6, active compounds read low 0.952 | S. cerevisiae deletion strains, locus YOR061W, strain CKA2, active compounds read low 0.996 | S. cerevisiae deletion strains, locus YOR069W, strain VPS5, active compounds read low 1 | S. cerevisiae deletion strains, locus YOR070C, strain gyp1, active compounds read low 0.932 | S. cerevisiae deletion strains, locus YOR080W, strain dia2, active compounds read low 0.938 | S. cerevisiae deletion strains, locus YOR083W, strain WHI5, active compounds read low 0.918 | S. cerevisiae deletion strains, locus YOR106W, strain vam3, active compounds read low 0.905 | S. cerevisiae deletion strains, locus YOR184W, strain ser1, active compounds read low 1.02 | S. cerevisiae deletion strains, locus YOR231W, strain MKK1, active compounds read low 0.95 | S. cerevisiae deletion strains, locus YOR270C, strain vph1, active compounds read low 0.925 | S. cerevisiae deletion strains, locus YOR290C, strain snf2, active compounds read low 0.927 | S. cerevisiae deletion strains, locus YPL055C, strain LGE1, active compounds read low 1.01 | S. cerevisiae deletion strains, locus YPL078C, strain atp4, active compounds read low 0.899 | S. cerevisiae deletion strains, locus YPL106C, strain sse1, active compounds read low 0.989 | S. cerevisiae deletion strains, locus YPL241C, strain CIN2, active compounds read low 1.05 | S. cerevisiae deletion strains, locus YPL256C, strain CLN2, active compounds read low 0.955 | S. cerevisiae deletion strains, locus YPR141C, strain kar3, active compounds read low 0.997 | S. cerevisiae strains, strain wild type, active compounds read low 0.998
active: S. cerevisiae deletion strains, locus YKL160W, strain elf1, active compounds read low 0.901 | S. cerevisiae deletion strains, locus YKR001C, strain vps1, active compounds read low 0.174 | S. cerevisiae deletion strains, locus YKR026C, strain gcn3, active compounds read low 0.908 | S. cerevisiae deletion strains, locus YLL001W, strain dnm1, active compounds read low 0.901 | S. cerevisiae deletion strains, locus YLL026W, active compounds read low 0.917 | S. cerevisiae deletion strains, locus YLR027C, strain aat2, active compounds read low 0.92 | S. cerevisiae deletion strains, locus YLR102C, strain apc9, active compounds read low 0.589 | S. cerevisiae deletion strains, locus YLR221C, strain rsa3, active compounds read low 0.898 | S. cerevisiae deletion strains, locus YLR258W, strain gsy2, active compounds read low 0.909 | S. cerevisiae deletion strains, locus YLR268W, strain sec22, active compounds read low 0.39 | S. cerevisiae deletion strains, locus YLR342W, strain FKS1, active compounds read low 0.891 | S. cerevisiae deletion strains, locus YLR371W, strain rom2, active compounds read low 0.433 | S. cerevisiae deletion strains, locus YLR418C, strain cdc73, active compounds read low 0.28 | S. cerevisiae deletion strains, locus YML032C, strain rad52, active compounds read low 0.392 | S. cerevisiae deletion strains, locus YML124C, strain tub3, active compounds read low 0.537 | S. cerevisiae deletion strains, locus YMR058W, strain fet3, active compounds read low 0.806 | S. cerevisiae deletion strains, locus YMR078C, strain ctf18, active compounds read low 0.826 | S. cerevisiae deletion strains, locus YMR223W, strain ubp8, active compounds read low 0.301 | S. cerevisiae deletion strains, locus YNL071W, strain lat1, active compounds read low 0.901 | S. cerevisiae deletion strains, locus YNL307C, strain MCK1, active compounds read low 0.221 | S. cerevisiae deletion strains, locus YNL322C, strain KRE1 (second series), active compounds read low 0.887 | S. cerevisiae deletion strains, locus YNR052C, strain pop2, active compounds read low 0.135 | S. cerevisiae deletion strains, locus YOL012C, strain htz1 2.42 [resistant] | S. cerevisiae deletion strains, locus YOL147C, strain pex11, active compounds read low 0.433 | S. cerevisiae deletion strains, locus YOR136W, strain idh2, active compounds read low 0.498 | S. cerevisiae deletion strains, locus YOR144C, strain elg1, active compounds read low 0.609 | S. cerevisiae deletion strains, locus YOR265W, strain rbl2, active compounds read low 0.918 | S. cerevisiae deletion strains, locus YOR316C, strain cot1, active compounds read low 0.433 | S. cerevisiae deletion strains, locus YPL051W, strain arl3, active compounds read low 0.867 | S. cerevisiae deletion strains, locus YPL240C, strain hsp82, active compounds read low 0.909 | S. cerevisiae deletion strains, locus YPR119W, strain clb2, active compounds read low 0.63 | S. cerevisiae deletion strains, locus YPR163C, strain tif3, active compounds read low 0.359 | S. cerevisiae deletion strains, locus YPR167C, strain met16, active compounds read low 0.309 | S. cerevisiae deletion strains, strain wtn01, active compounds read low 0.22
